Measured values taken from PubChem BioAssay (NCATS).
Records with an inconclusive call do not appear. Where a call stands in place of a potency, no number is given. Activity calls are given as the source filed them. Calls follow the shape of the dose curve; as a rule, active = well fitted curve in the direction sought with a large enough effect; inconclusive = small, poorly fitted or top-dose-only effect, or another doubt; inactive = no such curve, though single readings can be large; an effect the other way counts as inactive or inconclusive.

Experiments:
[1] = HepG2 cells viability qHTS for Zika virus inhibitors (AID 1347168); also: potency is read from the fitted curve at half-maximal effect
In short: (§1)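 Counter-screen for cytotoxicity of hits from NS2B-NS3 protease qHTS. Overnight-attached cells (2.5 x 10^5 cells/mL, DMEM/4% FBS) were dosed in titration, incubated 24 to 48 hours, then assayed by CellTiter Glo.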

[2] = tested on: Zika virus NS2B-NS3 protease (unlinked complex); assay: Primary screen GU Rhodamine qHTS for Zika virus inhibitors: Unlinked NS2B-NS3 protease assay (AID 1347159); also: nearly all actives have a fitted effect of over 60% in size
In short: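 Percent inhibition derives from the 15-min fluorescence change (ex 480, em 540 nm), normalized to no-enzyme and no-inhibitor wells. Reactions contained 25 nM NS2B-NS3 complex and 1.5 microM substrate in 10 mM Tris-HCl pH 8.0.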

[3] = tested on: Zika virus NS2B-NS3 protease (linked construct); assay: Primary screen NINDS Rhodamine qHTS for Zika virus inhibitors (AID 1347160); also: nearly all actives have a fitted effect of over 55% in size
In short: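 In 10 mM Tris-HCl pH 8.0 containing 0.01% Tween 20, linked NS2B-NS3 protease (25 nM final) is exposed to test compounds for 15 min. Cleavage of 1.5 microM Rhodamine110 substrate is tracked by fluorescence over 15 min.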

[4] = Vero cells viability qHTS for Zika virus inhibitors (AID 1347167)
In short: as §1

[5] = molecular target: Lysine-specific demethylase 5B (Homo sapiens) (UniProt Q9UGL1); assay: Optimization screen for KDM5B Histone Demethylases FDH coupled qHTS against the LOPAC library (AID 1347166)
Excerpt: Assay Submitter (PI): Qin Yan, Ph.D. (Yale University) and Xiaodong Cheng, Ph.D. (MD Anderson)
This project was funded as part of the NCI NEXT Program and Chemical Biology Consortium (CBC)
The histone demethylases, KDM5A and KDM5B catalyze the demethylation of lysine 4 on histone H3 (H3K4me3/2). They
are overexpressed in a variety of cancers and have been implicated in cancer cell growth, metastasis, drug resistance, and tumor growth. KDM5A is amplified and overexpressed in breast and gastric cancer; and is translocated in leukemia. While KDM5B is highly expressed in human mammary tumors and breast cancer cell lines, but not in normal adult breast tissue. Moreover, knockdown of KDM5B leads to upregulation of tumor suppressor genes, including BRCA1. The goal of this project is to employ qHTS to identify selective small molecule inhibitors of KDM5A/B demethylase activity to better understand the role of KDM5 in cancer and to develop novel therapies.
We employed an FDH-coupled assay previously reported by Sakurai et al. to monitor in vitro KDM5 demethylase activity. […] This assay is run against the NCGC Lopac collection of about 1,200 compounds to evaluate its amenability to quantitative High Throughput Screening (qHTS) platform. […]
Three microliter enzyme mix (buffer + 200nM KDM5BDeltaAP final concentration) is dispensed into the assay plate using the BioRAPTR Flying Reagent Dispenser (FRD; Beckton-Dickenson). […] The assay plate is incubated for 10 min at room temperature followed by addition of 1uL substrate mix (buffer + 100uM ascorbic acid, 50uM ferrous ammonium sulfate, 12.5uM H3K4Me3, 25uM a-ketoglutarate, 0.25 mM NAD+, 0.25 U/mL formaldehyde dehydrogenase using the FRD yielding a total reaction volume of 4 uL. Initial fluorescence (Read1) is detected using the PerkinElmer ViewLux plate reader equipped with 340 nm excitation and 450 nm emission filters. The final fluorescence (Read2) signal is obtained after 30 min of room temperature incubation. Delta RFU is calculated (Read2 - Read1) and is used to generated dose response curves

[6] = Confirmatory screen NINDS Rhodamine qHTS for Zika virus inhibitors (AID 1347161);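 also: purified Zika NS2B-NS3 protease with linked NS2B cofactor domain and Rhodamine110 peptide substrate; series mostly up to about 110 µM; nearly all actives have a fitted effect of over 60% in size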
In short: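 Enzyme (25 nM, linked NS2B-NS3) was preincubated 15 min with compound in 10 mM Tris-HCl pH 8.0, 0.01% Tween 20. Rhodamine110 substrate (1.5 microM) was then added and fluorescence read at start and after 15 min.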

Lysine-specific demethylase 5B (Homo sapiens), sequence (Q9UGL1 whole entry, looked up): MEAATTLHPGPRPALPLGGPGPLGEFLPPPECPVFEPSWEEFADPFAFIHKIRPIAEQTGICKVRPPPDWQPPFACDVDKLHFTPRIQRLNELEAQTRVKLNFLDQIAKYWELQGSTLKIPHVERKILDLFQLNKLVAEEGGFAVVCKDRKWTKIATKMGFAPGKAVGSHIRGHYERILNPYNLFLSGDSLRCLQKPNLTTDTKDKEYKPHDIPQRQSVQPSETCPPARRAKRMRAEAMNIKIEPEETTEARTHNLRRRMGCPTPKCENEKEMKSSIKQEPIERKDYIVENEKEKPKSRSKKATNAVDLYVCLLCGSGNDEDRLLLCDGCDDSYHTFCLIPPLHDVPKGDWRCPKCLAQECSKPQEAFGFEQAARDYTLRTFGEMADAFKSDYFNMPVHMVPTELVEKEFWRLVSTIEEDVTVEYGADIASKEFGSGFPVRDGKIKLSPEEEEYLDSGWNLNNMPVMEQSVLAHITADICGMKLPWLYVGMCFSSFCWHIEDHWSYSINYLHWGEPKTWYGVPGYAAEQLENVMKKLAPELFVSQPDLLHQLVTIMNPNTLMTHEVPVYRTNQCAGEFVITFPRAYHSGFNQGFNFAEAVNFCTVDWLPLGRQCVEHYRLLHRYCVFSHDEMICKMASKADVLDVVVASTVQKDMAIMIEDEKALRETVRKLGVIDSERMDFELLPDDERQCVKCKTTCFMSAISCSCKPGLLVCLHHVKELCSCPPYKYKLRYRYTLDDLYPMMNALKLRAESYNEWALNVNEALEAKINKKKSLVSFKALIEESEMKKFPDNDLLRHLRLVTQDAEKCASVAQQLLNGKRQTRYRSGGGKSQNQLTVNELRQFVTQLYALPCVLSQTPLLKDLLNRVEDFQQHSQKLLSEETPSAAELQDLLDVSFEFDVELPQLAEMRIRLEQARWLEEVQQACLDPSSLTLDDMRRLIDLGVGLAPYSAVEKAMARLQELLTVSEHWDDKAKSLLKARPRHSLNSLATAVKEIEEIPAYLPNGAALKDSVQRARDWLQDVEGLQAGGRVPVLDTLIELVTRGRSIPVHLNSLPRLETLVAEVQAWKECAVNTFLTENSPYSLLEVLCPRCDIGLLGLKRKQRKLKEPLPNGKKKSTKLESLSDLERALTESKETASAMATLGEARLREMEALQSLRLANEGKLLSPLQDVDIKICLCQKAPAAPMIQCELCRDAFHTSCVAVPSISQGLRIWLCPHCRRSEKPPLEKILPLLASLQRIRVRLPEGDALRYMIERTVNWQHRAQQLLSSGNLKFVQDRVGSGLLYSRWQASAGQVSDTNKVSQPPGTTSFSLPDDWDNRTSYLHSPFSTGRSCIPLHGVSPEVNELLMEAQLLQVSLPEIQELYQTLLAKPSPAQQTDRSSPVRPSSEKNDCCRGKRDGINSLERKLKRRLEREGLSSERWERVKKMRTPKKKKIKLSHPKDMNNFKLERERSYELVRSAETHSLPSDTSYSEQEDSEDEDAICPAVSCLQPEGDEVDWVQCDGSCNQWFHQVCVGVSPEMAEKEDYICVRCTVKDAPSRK

With `CCCCCCCCc1ccc(CCC(N)(CO)CO)cc1` the Potency [1] was 26.2 µM (active).

For `Cc1ccc(-n2[nH]c(C)c(N=Nc3cccc(-c4cccc(C(=O)O)c4)c3O)c2=O)cc1C`, the Potency [1] was “inactive”.

With `CCCCOc1ccc(C(=O)Nc2ccc(F)cc2F)cc1` the Potency [2] was “inactive” and the Potency [3] was “inactive”.

For `C[C@@H](Cc1cc2c(c(C(N)=O)c1)N(CCCO)CC2)NCCOc1ccccc1OCC(F)(F)F`, the Potency [2] was “inactive” and the Potency [3] was “inactive”.

In the case of `Cc1cncc2cccc(S(=O)(=O)N3CCCN(C(=O)CN)C[C@@H]3C)c12`, the Potency [2] is reported as “inactive” and the Potency [3] is reported as “inactive”.

For `C[C@H]1COc2c(N3CCN(C)CC3)c(F)cc3c(=O)c(C(=O)O)cn1c23`, the outcome [4] was “inactive” and the Potency [1] was “inactive”.

With `c1cncc(CN2CCC(n3ncc4c(N5CCOCC5)nc(-c5ccc6[nH]ccc6c5)nc43)CC2)c1` the Potency [2] was “inactive” and the Potency [3] was “inactive”.

In the case of `Nc1ccc(C(=O)Nc2cccc(-c3nc(N4CCOCC4)c4oc5ncccc5c4n3)c2)cn1`, the Potency [3] is reported as “inactive”.

For `Cc1ncc(-c2ccnc(Nc3ccc(S(C)(=O)=O)cc3)n2)n1C(C)C`, the Potency [2] was “inactive” and the Potency [3] was “inactive”.

In the case of `Oc1ccc([C@@H]2Oc3ccc(O)cc3[C@@H]3CCC[C@@H]32)cc1`, the Potency [3] is reported as “inactive”.

With `Cc1cnc(Nc2ccc(CN3CCOCC3)cc2)nc1Nc1cccc(S(=O)(=O)NC(C)(C)C)c1` the Potency [2] was “inactive” and the Potency [3] was “inactive”.

For `COc1ccc2cc([S+]([O-])Cc3ncc(C)c(OC)c3C)nc2c1`, the outcome [5] was “inactive”.

For `CN[C@@H]1C[C@H]2O[C@@](C)([C@H]1OC)n1c3ccccc3c3c4c(c5c6ccccc6n2c5c31)C(=O)N[C@H]4O`, the Potency [6] was “inactive” and the Potency [1] was 10.4 µM (active).

With `C[C@@H](NCc1cc2ccccc2[nH]1)c1cccc2ccccc12` the Potency [6] was “inactive”.
